# Measurements as given in PubChem BioAssay.
# The source made the active and inactive calls.
# Legend:
# [1] = tested on: Plasmodium falciparum Sir2 (PF13_0152, Sir2A); test: pfSir2 binders on small-molecule microarrays, primary screen, biochemical, small-molecule microarray, 635 nm fluorescence (AID 1098); conditions: small-molecule microarray binding, fluorescence 635 nm; higher = more signal;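 also: score merges spot fluorescence intensity with its signal-to-noise ratio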
# [2] = small-molecule microarray binders of probe aDKK1, primary screen, biochemical, biotinylated probe, 635/667 nm fluorescence (AID 1099); conditions: higher = more signal;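 also: score merges 667nm spot fluorescence with signal to noise across triplicate slides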
# [3] = small-molecule microarray binders of probe aCHRDL2, primary screen, biochemical, biotinylated probe, 635/667 nm fluorescence (AID 1100); conditions: higher = more signal
# [4] = splicing luciferase reporter signal modulators, primary screen, spliceosome inhibition project, cell-based, HEK293, splice +/- reporter (AID 1101); conditions: luminescence, 24 h, higher = more signal, called active from +8 up or from −8 down;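 also: HEK293 cells carrying a splicing-competent luciferase reporter gene; test concentration not given here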
# [5] = target: Fibroblast growth factor 10 (Homo sapiens) (UniProt O15520); test: FGF10 binders on small-molecule microarrays, primary screen, biochemical, small-molecule microarray, 635 nm fluorescence (AID 1102); conditions: FGF10 binding, fluorescence 635 nm, higher = more signal
# [6] = tested on: glycogen synthase kinase-3 (GSK3A per assay name; protocol says GSK3B); test: GSK3 binders on small-molecule microarrays, primary screen, biochemical, small-molecule microarray, 635 nm fluorescence, GSK3A (AID 1103); conditions: small-molecule microarray binding, fluorescence 635 nm; higher = more signal; also: the record names both GSK3A and GSK3B
# [7] = target: Epidermal growth factor receptor (Homo sapiens) (UniProt P00533); test: EGFR binders on small-molecule microarrays, primary screen, biochemical, small-molecule microarray, 635 nm fluorescence (AID 1104); conditions: EGFR binding, higher = more signal;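 also: score merges 667 nm emission intensity with spot signal to noise over triplicate slides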
# [8] = target: Follistatin-related protein 3 (Homo sapiens) (UniProt O95633); test: FSTL3 binders on small-molecule microarrays, primary screen, biochemical, small-molecule microarray, 635 nm fluorescence (AID 1105); conditions: FSTL3 binding, higher = more signal;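 also: score merges emission near 667 nm and signal to noise per printed spot across three slides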
# [9] = target: Dickkopf-related protein 1 (Homo sapiens) (UniProt O94907); test: DKK1 binders on small-molecule microarrays, primary screen, biochemical, small-molecule microarray, 635 nm fluorescence scan (AID 1106); conditions: DKK1 binding, higher = more signal;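 also: score merges emission near 667 nm with signal to noise over three replicate slides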
# [10] = tested on: Inhibin beta A chain (activin A); test: INHBA (activin A) binders on microarrays, primary screen, biochemical, small-molecule microarray, 635 nm fluorescence scan (AID 1107); conditions: small-molecule microarray binding, higher = more signal;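 also: mouse activin A protein probed at 4.33 µg/mL on printed slides; score merges bound-protein fluorescence near 667 nm with spot signal-to-noise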
# [11] = tested on: Human papillomavirus type 1a protein E7 (residues 44-93); test: HPV1a E7 fragment binders on microarrays, primary screen, biochemical, small-molecule microarray, residues 44-93, 635 nm fluorescence (AID 1108); conditions: small-molecule microarray binding, fluorescence 635 nm; higher = more signal;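 also: E7 fragment applied at 1 µg/mL in TBST for 1 h at 4 C; score combines spot fluorescence with its signal to noise ratio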
# [12] = modulators of HCV replicon luciferase signal, primary screen, HCV replication inhibitor project, Huh7 cells, luciferase reporter (AID 1109); conditions: 48 h, higher = more signal;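 also: huh7 hepatoma cells harbouring a luciferase neomycin HCV replicon reporter; luciferase luminescence as measure of HCV replicon replication; test concentration not given here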
# [13] = target: Left-right determination factor 2 (Homo sapiens) (UniProt O00292); test: LEFTY2 binders on small-molecule microarrays, primary screen, biochemical, small-molecule microarray, 635 nm fluorescence scan (AID 1110); conditions: LEFTY2 binding, higher = more signal
# [14] = target: Calmodulin-1 (Homo sapiens) (UniProt P0DP23); test: CALM1 binders on microarrays, EGTA buffer, profiling panel, biochemical, small-molecule microarray, Cy5-labelled CALM1 (AID 1111); conditions: Cy5-CALM1 binding fluorescence, higher = more signal;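 also: labelled calmodulin applied in Tris saline Tween buffer holding calcium plus EGTA and DTT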
# [15] = target: Calmodulin-1 (Homo sapiens) (UniProt P0DP23); test: calcium-bound CALM1 binders on microarrays, profiling panel, artefact control for SMM control-protein annotation, biochemical, small-molecule microarray, Cy5-labelled CALM1, plus calcium (AID 1112); conditions: Cy5-CALM1 binding fluorescence, higher = more signal;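 also: score merges spot fluorescence with signal to noise from triplicate slides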
# [16] = small-molecule microarray binders of probe aWnt5a, primary screen, biochemical, biotinylated probe, 635/667 nm fluorescence (AID 1113); conditions: higher = more signal;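 also: score merges 667 nm fluorescence intensity with signal-to-noise per printed feature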
# [17] = small-molecule microarray binders of probe aShh, primary screen, biochemical, biotinylated probe, 635/667 nm fluorescence (AID 1114); conditions: higher = more signal;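 also: probe is biotin-labelled aShh protein from a stem cell growth factor screen; measures binding of labelled protein to compounds printed on the slide; score merges feature fluorescence at 667 nm with signal-to-noise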
# [18] = small-molecule microarray binders of probe aNog, primary screen, biochemical, biotinylated probe, 635/667 nm fluorescence (AID 1115); conditions: higher = more signal;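 also: probe is biotinylated aNog protein used at 0.15 µg/mL for 1 h at 4 C; z-score combines 667 nm fluorescence of each spot with its signal to noise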
# [19] = target: Torsin-1A-interacting protein 1 (Homo sapiens) (UniProt Q5JTV8); test: LAP1 binders from COS7 cell lysate, primary screen, small-molecule microarray, 635/667 nm fluorescence (AID 1116); conditions: COS7-hLAP1 lysate binding, 635 nm fluorescence, higher = more signal
# [20] = target: Alpha-bungarotoxin (Bungarus multicinctus) (UniProt P60615); test: alpha-bungarotoxin binders on microarray, profiling panel, artefact control for SMM control protein annotation, biochemical, small-molecule microarray, Alexa647 label, 635/667 nm fluorescence (AID 1117); conditions: alpha-BTX-A647 binding fluorescence, higher = more signal
# Alpha-bungarotoxin (Bungarus multicinctus), sequence (P60615 whole entry, looked up): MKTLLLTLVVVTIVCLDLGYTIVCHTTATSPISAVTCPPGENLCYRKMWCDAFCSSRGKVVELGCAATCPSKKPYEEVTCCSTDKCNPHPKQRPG
# Follistatin-related protein 3 (Homo sapiens), sequence (O95633 whole entry, looked up): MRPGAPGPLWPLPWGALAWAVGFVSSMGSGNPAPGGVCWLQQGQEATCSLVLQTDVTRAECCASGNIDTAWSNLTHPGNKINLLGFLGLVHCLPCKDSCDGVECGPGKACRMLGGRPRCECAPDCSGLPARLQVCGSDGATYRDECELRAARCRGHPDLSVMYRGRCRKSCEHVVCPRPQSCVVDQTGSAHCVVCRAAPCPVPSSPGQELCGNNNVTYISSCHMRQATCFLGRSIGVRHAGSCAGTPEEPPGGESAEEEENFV
# Epidermal growth factor receptor (Homo sapiens), sequence (P00533 whole entry, looked up): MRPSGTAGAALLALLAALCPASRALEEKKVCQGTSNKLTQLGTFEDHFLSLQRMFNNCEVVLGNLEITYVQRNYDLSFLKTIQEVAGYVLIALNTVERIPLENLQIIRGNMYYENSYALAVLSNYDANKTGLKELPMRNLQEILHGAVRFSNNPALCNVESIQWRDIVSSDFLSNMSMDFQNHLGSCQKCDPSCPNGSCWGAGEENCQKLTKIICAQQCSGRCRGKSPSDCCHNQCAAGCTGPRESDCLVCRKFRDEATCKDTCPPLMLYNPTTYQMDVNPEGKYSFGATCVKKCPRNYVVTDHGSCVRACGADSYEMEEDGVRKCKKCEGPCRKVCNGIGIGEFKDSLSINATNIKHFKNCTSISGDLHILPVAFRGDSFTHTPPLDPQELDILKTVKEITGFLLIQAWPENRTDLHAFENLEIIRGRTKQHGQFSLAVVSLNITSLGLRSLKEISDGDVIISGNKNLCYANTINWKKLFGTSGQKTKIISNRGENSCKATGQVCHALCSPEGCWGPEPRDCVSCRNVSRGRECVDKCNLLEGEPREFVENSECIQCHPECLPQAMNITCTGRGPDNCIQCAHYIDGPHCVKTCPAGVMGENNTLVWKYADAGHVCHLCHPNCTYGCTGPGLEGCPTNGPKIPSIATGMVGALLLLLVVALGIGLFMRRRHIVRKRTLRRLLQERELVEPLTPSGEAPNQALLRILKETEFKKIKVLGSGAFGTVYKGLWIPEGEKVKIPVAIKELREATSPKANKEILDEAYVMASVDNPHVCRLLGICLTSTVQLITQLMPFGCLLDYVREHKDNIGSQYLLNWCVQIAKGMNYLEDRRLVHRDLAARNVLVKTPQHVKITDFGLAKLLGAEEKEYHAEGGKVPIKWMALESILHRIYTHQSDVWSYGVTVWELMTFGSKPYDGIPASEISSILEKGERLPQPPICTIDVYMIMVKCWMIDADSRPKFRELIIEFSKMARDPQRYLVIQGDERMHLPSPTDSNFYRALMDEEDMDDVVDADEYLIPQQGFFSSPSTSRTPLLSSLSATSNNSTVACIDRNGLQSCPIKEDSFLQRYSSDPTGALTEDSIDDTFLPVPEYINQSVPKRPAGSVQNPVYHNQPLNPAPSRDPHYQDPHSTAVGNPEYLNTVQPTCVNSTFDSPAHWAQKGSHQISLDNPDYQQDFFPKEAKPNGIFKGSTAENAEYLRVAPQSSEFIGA
# Fibroblast growth factor 10 (Homo sapiens), sequence (O15520 whole entry, looked up): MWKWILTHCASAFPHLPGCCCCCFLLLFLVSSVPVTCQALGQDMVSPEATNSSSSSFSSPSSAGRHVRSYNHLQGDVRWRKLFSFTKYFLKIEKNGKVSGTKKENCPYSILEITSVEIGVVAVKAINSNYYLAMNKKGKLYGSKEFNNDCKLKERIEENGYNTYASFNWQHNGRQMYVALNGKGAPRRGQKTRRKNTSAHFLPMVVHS
# Dickkopf-related protein 1 (Homo sapiens), sequence (O94907 whole entry, looked up): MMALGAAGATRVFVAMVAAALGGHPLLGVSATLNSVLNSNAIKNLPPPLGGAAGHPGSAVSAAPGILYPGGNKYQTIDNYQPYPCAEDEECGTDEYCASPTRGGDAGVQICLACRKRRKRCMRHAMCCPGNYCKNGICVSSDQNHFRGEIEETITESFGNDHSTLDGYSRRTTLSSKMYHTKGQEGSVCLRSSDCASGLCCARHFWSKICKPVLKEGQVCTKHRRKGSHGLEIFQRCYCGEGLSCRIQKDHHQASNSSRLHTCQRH
# Torsin-1A-interacting protein 1 (Homo sapiens), sequence (Q5JTV8 whole entry, looked up): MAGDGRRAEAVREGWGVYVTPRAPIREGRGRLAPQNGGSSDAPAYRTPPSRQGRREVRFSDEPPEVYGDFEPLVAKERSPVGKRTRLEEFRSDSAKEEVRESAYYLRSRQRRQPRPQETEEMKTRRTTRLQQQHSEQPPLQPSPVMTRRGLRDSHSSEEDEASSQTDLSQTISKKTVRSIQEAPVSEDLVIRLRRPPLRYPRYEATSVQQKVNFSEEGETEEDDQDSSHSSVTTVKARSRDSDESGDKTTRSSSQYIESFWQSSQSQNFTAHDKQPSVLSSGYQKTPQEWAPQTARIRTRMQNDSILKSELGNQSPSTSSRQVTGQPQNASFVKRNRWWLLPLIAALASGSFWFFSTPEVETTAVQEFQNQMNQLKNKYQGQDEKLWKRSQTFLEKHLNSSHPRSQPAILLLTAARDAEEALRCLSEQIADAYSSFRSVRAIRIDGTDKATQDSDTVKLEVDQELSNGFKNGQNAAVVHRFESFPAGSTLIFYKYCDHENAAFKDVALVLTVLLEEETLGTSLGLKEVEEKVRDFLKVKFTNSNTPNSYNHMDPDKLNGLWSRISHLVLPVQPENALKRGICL
# Left-right determination factor 2 (Homo sapiens), sequence (O00292 whole entry, looked up): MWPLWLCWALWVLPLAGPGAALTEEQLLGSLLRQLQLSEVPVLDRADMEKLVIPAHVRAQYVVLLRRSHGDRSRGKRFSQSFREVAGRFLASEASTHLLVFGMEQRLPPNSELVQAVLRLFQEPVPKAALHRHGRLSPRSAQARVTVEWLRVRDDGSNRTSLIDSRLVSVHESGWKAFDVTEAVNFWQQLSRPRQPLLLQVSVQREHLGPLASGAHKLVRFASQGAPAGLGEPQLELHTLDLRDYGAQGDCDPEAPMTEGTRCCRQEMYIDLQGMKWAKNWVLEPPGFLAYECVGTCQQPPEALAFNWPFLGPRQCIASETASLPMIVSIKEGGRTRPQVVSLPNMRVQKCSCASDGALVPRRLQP
Compound,composite z-score [1],composite z-score [2],composite z-score [3],z-score [4],composite z-score [5],composite z-score [6],composite z-score [7],composite z-score [8],composite z-score [9],composite z-score [10],composite z-score [11],z-score [12],composite z-score [13],composite z-score [14],composite z-score [15],composite z-score [16],composite z-score [17],composite z-score [18],composite z-score [19],composite z-score [20]
CC(C)N1C(=O)C[C@@](C(=O)O)(c2ccc([N+](=O)[O-])cc2)[C@H]1c1ccc(CO)cc1,1.08,0.744,1.11,-0.186 (inactive),-0.443,-0.381,-1.12,-0.633,-0.803,0.593,0.48,0.253,-1.14,0.233,0.432,-0.118,-0.153,-0.409,0.335,-0.315
C=CCC(OC(C)=O)[C@@H]1[C@@H](N(Cc2cc3ccccc3o2)C(=O)Cc2ccc(F)cc2)c2cc(OCCCO)ccc2N1C(=O)Cc1ccc2ccccc2c1 (stereo not given in full),-0.255,-0.203,0.426,-0.123 (inactive),-0.108,-0.657,-0.805,-0.656,-0.607,0.779,-0.266,0.185,-0.537,0.0637,0.34,-0.147,0.0639,-0.136,0.0568,0.317
COC(=O)[C@@]1(Cc2ccc(OC)cc2)[C@H]2c3cc(C(=O)N(C)C)n(Cc4ccc(C)o4)c3C[C@H]2CN1C(=O)c1ccccc1,1.34,0.766,0.923,4.83 (inactive),0.251,1.18,-0.102,0.514,-0.716,0.861,1.42,-2.04,-0.466,0.372,-0.223,0.091,0.596,0.243,1.27,0.41
CCCC=C(CCC)[C@@H](NC(=O)c1cccs1)c1ccc(C(=O)OC)cc1,0.366,1.96,0.824,-0.571 (inactive),1.31,0.625,0.782,0.89,0.473,-0.032,0.805,-0.122,0.698,0.318,-0.276,1.34,2.03,2.91,0.406,0.159
C=C[C@@H](CO)N(Cc1ccc(OC)cc1)S(=O)(=O)c1ccc(Br)cc1,-0.36,0.188,0.681,-1.21 (inactive),0.0174,0.239,-0.142,-0.0506,-0.0478,0.0176,0.19,-1.25,0.211,-0.0366,-0.213,0.0377,-0.0709,-0.201,0.572,-0.0436
CCOC(=O)C[C@H]1[C@H](OC(=O)Cc2ccc3c(c2)OCO3)[C@@H](NC(=O)c2ccc3ccccc3n2)c2cc(OCCCO)ccc2N1C(=O)c1ccc2ccccc2n1,0.138,0.0134,-0.0731,-1.63 (inactive),0.813,0.495,0.267,0.492,0.483,0.265,0.0977,-1.63,0.464,0.509,-0.0205,-0.0512,0.0048,-0.115,0.0995,0.406
CC(C)=C1C(=O)C(c2ccccc2)=C2CN3C(=O)N(CCc4ccccc4)C(=O)[C@]3(Cc3ccc(C(F)(F)F)cc3)[C@H]21,1.04,1.18,1.3,0.0205 (inactive),-0.649,-0.0628,-1.22,0.13,-1.7,0.877,-0.396,-0.508,-0.906,1.66,0.953,0.0044,0.275,-0.781,0.759,0.716
C=C[C@H](C)[C@H](OC(=O)Nc1ccc(SC)cc1)c1ccc(OCCO)cc1,1.12,0.157,0.916,-3.34 (inactive),0.515,0.394,0.183,0.42,0.148,0.081,0.248,-1.19,-0.0482,0.272,-0.037,-0.183,0.142,0.576,1.6,1.58
NCCCCCNC(=O)[C@@H]1C[C@@H]2C(=O)N[C@@H](CCCCN)C(=O)N2[C@@H]1c1ccc(O)cc1,1.57,0.899,0.713,0.498 (inactive),1.41,1.34,1.13,1.43,1.81,1.32,1.37,-1.48,1.15,1.44,0.325,-0.0286,0.246,-0.103,1.51,1.2
CCOC(=O)C1=CC[C@@H](c2ccccc2)N(S(=O)(=O)c2ccc(C)cc2)[C@H]1c1ccccc1,0.264,0.769,0.54,-0.387 (inactive),0.356,0.738,-0.404,0.397,-0.187,0.903,1.1,-0.667,0.0056,0.578,0.626,0.0037,-0.138,-0.0496,0.46,0.995
